Data: PubChem BioAssay AID624330 (Southern Research Specialized Biocontainment Screening …, 2012)
The campaign covered roughly 340,000 compounds. About 2,100 (0.62%) were called active.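 The calls were made as follows: active = first-screen hits whose inhibition reached a set limit at any dose in the follow-up dose series; inconclusive = inhibition above the set first-screen limit but never retested; inactive = the rest.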 These entries were drawn from the full list. Potency and affinity values are given separately.

target: Rac GTPase-activating protein 1 (Homo sapiens) (UniProt Q9H0H5); experiment: MgcRacGAP GTPase-activating activity inhibitors, confirmation, biochemical, ADP Hunter fluorescence, primary and confirmatory (AID 624330); conditions: MgcRacGAP-stimulated Rac1 GTP hydrolysis, at 30 µM, hits give high values, GST-tagged Rac1 F28L mutant substrate;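 also: fluorescence reports GDP produced by GAP-driven GTP hydrolysis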
Sequence (Q9H0H5 whole entry, looked up): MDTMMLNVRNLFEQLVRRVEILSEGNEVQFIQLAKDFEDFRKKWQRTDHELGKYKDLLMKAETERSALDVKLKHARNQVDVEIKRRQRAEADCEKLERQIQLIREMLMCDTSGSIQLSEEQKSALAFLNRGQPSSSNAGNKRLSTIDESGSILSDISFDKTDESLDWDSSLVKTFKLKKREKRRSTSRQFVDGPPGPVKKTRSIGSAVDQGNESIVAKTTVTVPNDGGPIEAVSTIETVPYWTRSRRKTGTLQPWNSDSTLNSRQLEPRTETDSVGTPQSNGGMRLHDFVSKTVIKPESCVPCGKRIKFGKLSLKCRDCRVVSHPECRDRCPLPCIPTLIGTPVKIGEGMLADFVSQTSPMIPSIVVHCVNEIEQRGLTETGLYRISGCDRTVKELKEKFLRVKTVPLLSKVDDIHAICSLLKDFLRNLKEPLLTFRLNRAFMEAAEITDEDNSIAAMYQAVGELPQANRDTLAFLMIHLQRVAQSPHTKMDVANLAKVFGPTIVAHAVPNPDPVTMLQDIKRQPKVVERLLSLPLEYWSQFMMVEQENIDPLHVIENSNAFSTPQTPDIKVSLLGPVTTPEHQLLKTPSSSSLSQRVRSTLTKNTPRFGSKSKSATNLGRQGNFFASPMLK

inhibition, inactive:
CCOC(=O)N1CCN(c2c(N3CCN(c4ccccc4OC)CC3)c(=O)c2=O)CC1 8.07%
O=C(COC(=O)c1ccc(Cl)c(S(=O)(=O)N2CCCCC2)c1)NCc1ccco1 5.55%
CCC(C)NS(=O)(=O)c1ccc(OCC(=O)Nc2ccc(F)cc2F)cc1 (stereo not drawn) 4.64%
CCCOc1ccc(/C(O)=C2/C(=O)C(=O)N(CCCn3ccnc3)C2c2ccco2)cc1 (stereo not drawn) 7.22%
COc1ccc(NC(=O)CN(c2cc(C)cc(C)c2)S(=O)(=O)c2c(C)n[nH]c2C)cc1 6.02%
C=CCc1cc(Cl)ccc1OCCN1CC(C)OC(C)C1 (stereo not drawn) 26.3%
C=CCc1ccc(OCCCCN2CC(C)OC(C)C2)c(OC)c1 (stereo not drawn) 16.2%
CC(=O)C1=C(O)C(=O)N(c2ccc(F)cc2)C1c1ccc(C)cc1 (stereo not drawn) 9.06%
COc1ccc(S(=O)(=O)N2CCN(Cc3c[nH]c4ccccc34)CC2)cc1 -10.1%
COc1ccc(C(=O)C2CCCN(Cc3c[nH]c4ccccc34)C2)c(OC)c1 (stereo not drawn) -5.48%
COc1ccc(Br)cc1CN1CCCCCCC1 11.8%
COc1ccc(Br)cc1CN1CCN(S(=O)(=O)Cc2ccccc2)CC1 19.2%
c1ccc(CN2CCN(Cc3c[nH]c4ccccc34)CC2)cc1 8.7%
COc1ccc(Br)cc1CN1CCSCC1 19.9%
COc1ccc(CN2CCN(Cc3c[nH]c4ccccc34)CC2)cc1 30.3%
COc1ccc(Br)cc1CN1CCCCCC1 25.6%
CCOc1ccc(NC(=O)Nc2c(C)n(C)n(-c3ccccc3)c2=O)cc1 0.15%
O=C(NCc1ccc(F)cc1)C1CCCN(S(=O)(=O)c2ccc(Br)s2)C1 (stereo not drawn) 5.11%
COc1ccccc1NC(=O)C1=C(C)Nc2nc(-c3cccs3)nn2C1c1cccc(O)c1 (stereo not drawn) 3.45%
Cc1c(C(=O)OCC(=O)Nc2c(C)n(C)n(-c3ccccc3)c2=O)cccc1[N+](=O)[O-] -3.37%
COc1ccc(C(=O)N/C(=C\c2cc(OC)c(OC)cc2[N+](=O)[O-])C(=O)NCC(=O)O)cc1 5.33%
CN(C)CCNC(=O)c1cccc2nc3cccc(F)c3nc12 14%
COc1ccc(-c2nc3c(C(=O)NCCN(C)C)cccc3c3ccccc23)cc1 28.1%
CCOc1cc(/C=N/NC(=O)c2cccc(S(=O)(=O)N3CCCC3)c2)ccc1OCC(=O)N(C)C 5.83%
O=C(NN=Cc1ccc(F)cc1)c1cccc(S(=O)(=O)N2CCCC2)c1 6.35%
CCOc1ccccc1/C=N/NC(=O)c1cccc(S(=O)(=O)N2CCOCC2)c1 5.13%
CCN(CC)S(=O)(=O)c1cccc(C(=O)N/N=C/c2cccc(O)c2O)c1 15%
O=C(/C=C/c1ccc(N2CCCCC2)c([N+](=O)[O-])c1)c1ccc(S(=O)(=O)N2CCCC2)cc1 6.38%
O=C(N/N=C/c1ccc(F)c(F)c1)c1cccc(S(=O)(=O)N2CCCCC2)c1 0.51%
CCN(CC)S(=O)(=O)c1cccc(C(=O)N/N=C/c2cc(OC)c(O)c(OC)c2)c1 13.8%
O=C(O)c1ccc(S(=O)(=O)N2CCCCCCC2)cc1 13.8%
COc1cc2c(cc1OC)C(c1ccccc1)N(C(=O)C(C)(C)C)CC2 (stereo not drawn) 5.24%
COc1cc(/C=N/NC(=O)c2cccc(S(=O)(=O)N3CCCC3)c2)cc(OC)c1O 15.2%
COc1cc(/C=N/NC(=O)c2cccc(S(=O)(=O)N3CCCCC3)c2)cc(Br)c1O 18.1%
O=C(COC(=O)C1CC1)NCCc1ccccc1 -3.28%
COCCCN1C(=O)C(CC(=O)NCc2ccco2)CC(C(=O)N(C)C)=C1C (stereo not drawn) 14.3%
CCOc1ccc(NC(N)=O)cc1 2.99%
CCOc1ccc(NS(=O)(=O)c2ccc(N)cc2)cc1 1.38%
CCc1ccc(N2CN(Cc3cccnc3)CNC2=S)cc1 4.47%
COc1ccc(C2C(C(=O)Nc3cccc(C)n3)c3ccccc3C(=O)N2C)cc1 (stereo not drawn) 5.99%
O=C(c1cccc(F)c1)N1CCN(Cc2ccco2)CC1 24.7%
COc1ccc(Br)cc1CN1CCN(C(=O)c2cccc(F)c2)CC1 26.9%
O=C(c1cccnc1)N1CCN(Cc2cccc(F)c2)CC1 23.3%
O=C(c1cccnc1)N1CCN(Cc2ccc3ccccc3c2)CC1 22.8%
O=C(CCn1nc(-c2ccc(Cl)cc2)ccc1=O)N1CCN(c2ccccc2)CC1 11.2%
Cc1sc(NC(=O)CCC(=O)O)c(C#N)c1C 4.82%
CCCCNc1c(-c2ccc(-c3ccc(OC)cc3)c(OC)c2)nc2ccccn12 0.86%
CCc1nc2ccccc2c(C(=O)O)c1C 1.89%
CCOc1ccc(CC2S/C(=N/N=C/c3ccco3)NC2=O)cc1 (stereo not drawn) -0.79%
CN(C(=O)c1ccc(NC(=O)Cc2ccc(NC(=O)C3CCN(C(=O)C4CCCC4)CC3)cc2)cc1)C1CC1 4.41%
CCC(C)NC(=O)CNC(=S)N(CCCN1CCOCC1)Cc1cccs1 (stereo not drawn) -3.85%
Cc1ccc2c(c1)N(C(=O)CCC(=O)N1CCC(C(N)=O)CC1)CCO2 -0.21%
Cc1cc(Cl)ccc1NC(=O)CN1C(=O)NC2(CCCC2)C1=O 7.39%
O=C(CN1C(=O)NC2(CCCCC2)C1=O)Nc1ccc(N2CCCCC2)cc1 -8.69%
Cc1cc(N2CCCC2)ccc1NC(=O)CN1C(=O)NC(C)(c2ccccc2)C1=O (stereo not drawn) 22.9%
CCC1(c2ccccc2)NC(=O)N(CC(=O)Nc2ccccc2N2CCCC2)C1=O (stereo not drawn) 2.64%
Cc1ccc(C)c(NS(=O)(=O)c2cc3c4c(c2)CC(=O)N4CCC3)c1 12.2%
O=C1c2ccccc2C(=O)C1c1ccc(Br)cc1 9.65%
COc1cc(C2N(C)C(=O)c3ccccc3N2C)ccc1O (stereo not drawn) 9.29%
COc1cc(C2OCC3C(c4cc(OC)c(OC)c(OC)c4)OCC23)cc(OC)c1OC (stereo not drawn) 3.17%
Cc1ccc(C2C(=O)c3ccccc3C2=O)cc1 5.72%
COc1ccc(C2C(=O)c3ccccc3C2=O)cc1OC 8.73%
COc1cc([C@@H]2OC[C@@H]3[C@H]2CO[C@@H]3c2ccc3c(c2)OCO3)ccc1O 15.6%
